# Screening data from PubChem.
# A selection: hits, their analogues and other compounds. The true share with any hit is near 19%.
# IL-1B inflam inh: qHTS for Inhibitors of Inflammasome Signaling: IL-1-beta AlphaLISA Primary Screen; activity change, % at 57.5 µM; hit rate 4.7% among 360,000; THP-1 LPS/ATP IL-1B secretion, AlphaLISA, 16 h; stronger effect = lower value; in the data active = activity change below about -50%; inconclusive = mostly about -30% to -49%
#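 Secreted IL-1B measured by AlphaLISA bead assay after 16 h compound exposure of THP-1 cells; compounds (final up to 57.5 uM) added 1 h before LPS (250 ng/mL) and ATP (1.25 mM) stimulation; lower signal means less secretion.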
# TDP1 cell noCPT: qHTS for Inhibitors of human tyrosyl-DNA phosphodiesterase 1 (TDP1): qHTS in cells in absence of CPT; DT40 Tdp1-/- hTDP1 cells, no CPT, ATP luminescence, 48 h; Potency, µM (doses to about 46.2 µM), inactives show at the top dose activity change, negative = growth inhibition, actives largely listed as inhibitors; hit rate 15% among 420,000; AID 686978, 2013; note: potency is the fitted concentration of half-maximal effect; nearly all actives have a fitted effect of over 55% in size
#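 Growth of hTDP1-complemented DT40 Tdp1-knockout cells is measured by ATP luminescence after at least 48 hr compound exposure at 37 °C, with DMSO substituting for the 20 nM CPT used in the parallel screen.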
# DT40 TDP1 CPT: qHTS for Inhibitors of human tyrosyl-DNA phosphodiesterase 1 (TDP1): qHTS in cells in presence of CPT; AID 686979, 2013; hit rate 12% among 420,000; Potency, µM (titrated, usually from 46.2 µM), for inactives: top-dose activity change, negative = growth inhibition, hits mostly inhibitors; chicken DT40 Tdp1-/-;hTDP1 cells + 20 nM CPT, ATP luminescence, 48 h; note: potency is the fitted concentration of half-maximal effect; nearly all actives have a fitted effect of over 55% in size
#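 Chicken DT40 Tdp1-/- cells complemented with human TDP1, 400 cells/well, exposed to compounds plus 20 nM camptothecin for at least 48 h at 37 C; viability read as ATP content by CellTiter-Glo luminescence.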
# HT1080 IDH1KD tx: qHTS for induction of synthetic lethality in tumor cells producing 2HG: qHTS for the HT-1080-IDH1KD cell line. AID 686971, 2013. Potency, µM (doses to about 46.1 µM), for inactives: at the highest dose activity, negative = toxicity, hits mostly cytotoxic. HT-1080 IDH1 knockdown viability, ATP luminescence, 48 h. hit rate 2% among 360,000;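 note: potency is the fitted concentration of half-maximal effect; 0% = DMSO wells and -100% = cell-free medium wells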
#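 HT-1080-IDH1KD cells (IDH1 knocked down), 750/well in RPMI with 5% FBS, treated with compound 48 h at 37 degrees C. Viability by CellTiter-Glo luminescence, normalised to DMSO and no-cell wells; concentration-response curves classed.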
# HT1080-NT tox: qHTS for induction of synthetic lethality in tumor cells producing 2HG: qHTS for the HT-1080-NT fibrosarcoma cell line; HT-1080-NT fibrosarcoma viability, CellTiter-Glo ATP luminescence, 48 h; Potency, µM (highest dose often 46.1 µM), for the others: at the highest dose activity, negative = less viability, actives largely listed as cytotoxic; hit rate 1.6% among 360,000;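 note: NT is the 2HG producing partner of a matched IDH1 knockdown line; potency is the fitted concentration of half-maximal effect; 0% = DMSO-treated cells and -100% = media-only wells without cells; nearly all actives have a fitted effect of over 55% in size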
#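 A 48-hour cytotoxicity screen used HT-1080-NT cells plated 2 hours before compound delivery. ATP-based CellTiter-Glo luminescence measured viability, normalized to DMSO and no-cell controls.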
# Starred values were filed as active, the others as inactive; ? = inconclusive; · = no result given; [ ] = dose if it differs, or a comment. Unless noted, calls come from the whole dose curve; as a rule, active = well fitted curve in the direction sought with a large enough effect; inconclusive = small, poorly fitted or top-dose-only effect, or another doubt; inactive = no such curve, though single readings can be large; an effect the other way counts as inactive or inconclusive. Unless noted, % is set by controls: 0 for no effect and ±100 for the full control effect.
SMILES,IL-1B inflam inh,TDP1 cell noCPT,DT40 TDP1 CPT,HT1080 IDH1KD tx,HT1080-NT tox
O=C(CN1C(=O)c2cccnc2Oc2ccc(Cl)cc21)NCCCc1ccccc1,-8,?,23µM*,12%,18%
Cc1nc(N2CCN(Cc3ccc4c(c3)OCO4)CC2)c2oc3ccccc3c2n1,?,9.2µM*,7.3µM*,?,?
CCc1ccc(NS(=O)(=O)c2cccs2)cc1,6,-11%,-17%,-26%,-5%
CCOC(=O)COc1cc(Br)c(/C=N/Nc2ccccc2)cc1OC,-93*,-14%,-11%,?,?
CCOC(=O)CN1C(=O)C(Sc2n[nH]c(-c3ccccc3)n2)CCc2ccccc21 (stereo not given),?,21µM*,21µM*,-3%[9.24 µM],?
Nc1ccc2c(c1)C(O)c1cccc(C(=O)O)c1-2 (stereo not given),7,-7%,-1%,3%,11%
COCCn1c(=NC(=O)c2cccs2)sc2cc(NC(C)=O)ccc21,8,-13%,-19%,1%,2%
Cc1ccccc1NC(=O)C1CCN(S(=O)(=O)c2c(C)noc2/C=C/c2ccco2)CC1,·,-13%,-5%,·,·
CC(C)Oc1cccc(C(=O)Nc2ccc3oc(-c4ccccc4)nc3c2)c1,·,21µM*,?,·,·
CC(C)C[C@H]1COc2cc(N3CC[C@H](O)C3)ccc2S(=O)(=O)N1,38,-22%,1%,12%,6%
CCOc1ccc(CNC(=O)C2CCCN(c3nn4cc(-c5ccc(OC)cc5)nc4s3)C2)cc1 (stereo not given),·,18µM*,16µM*,·,·
Cc1ccc(NC(=O)c2sc3ncn(Cc4cccc(F)c4)c(=O)c3c2C)c(Br)c1,·,-24%,-12%,·,·
Nc1ccccc1C(=O)NC1CCCNC1=O (stereo not given),10,-5%,14%,1%,11%
Cc1ccc(N2C(N)=C(C#N)C3(C(=O)N(C)c4ccccc43)C3=C2CC(C)(C)CC3=O)cc1Cl (stereo not given),-9,16µM*,?,-10%,-8%
COc1ccc(C(CCN(Cc2ccc(OC)c(OC)c2)C(C)=O)C(C)C)cc1 (stereo not given),7,?,18µM*,-12%,0%
Oc1c(Cl)cc(Cl)cc1CNc1nc2ccccc2[nH]1,-84*,-4%,1%,?,-30%
COc1ccc(NC(=O)CSC2=Nc3ccccc3C3=NC(CCC(=O)NCCc4ccccc4)C(=O)N23)c(OC)c1 (stereo not given),·,8.2µM*,23µM*,·,·
O=C(NCc1ccco1)Nc1nnc([C@H]2C[C@H](O)[C@@H](CO)O2)s1,17,-5%,-3%,19%,15%
O=C(Nc1ccc(-c2ccc(N3CCCCC3)nn2)cc1)c1ccco1,-13,26µM*,?,-18%,-6%
COc1cc(SC)ccc1C(=O)N1CCn2c3c(c4cc(C)ccc42)CCCC31 (stereo not given),·,?,-2%,·,·
CCc1nc(N)nc(N)c1-c1ccc(NCCN)c([N+](=O)[O-])c1,5,2.6µM*,8.2µM*,·,·
CC(=O)c1ccc(Nc2nc(C(N)C(C)C)cs2)cc1 (stereo not given),?,?,?,0%,1%
O=C(CSc1c2c(nc3ccccc13)CCC2)N1CCCC1,-8,6%,2%,-5%,-6%
COc1cc(C#N)c(NC(=S)N2CCN(C(=O)c3ccco3)CC2)cc1OC,-17,-6%,-15%,13%,16%
CSc1nc(COC(=O)NC(C)C)c(COC(=O)NC(C)C)n1Cc1ccccc1,10,13µM*,9.2µM*,5%,18%
